Data published in PubChem BioAssay.
The source made the active and inactive calls.

How the values were obtained:
[1] = tested on: Plasmodium falciparum Sir2 (PF13_0152, Sir2A); assay: pfSir2 binders on small-molecule microarrays, primary screen, biochemical, small-molecule microarray, 635 nm fluorescence (AID 1098); details: small-molecule microarray binding, fluorescence 635 nm; higher = more signal;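 further: score merges spot fluorescence intensity with its signal-to-noise ratio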
[2] = small-molecule microarray binders of probe aDKK1, primary screen, biochemical, biotinylated probe, 635/667 nm fluorescence (AID 1099); details: higher = more signal;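 further: score merges 667nm spot fluorescence with signal to noise across triplicate slides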
[3] = small-molecule microarray binders of probe aCHRDL2, primary screen, biochemical, biotinylated probe, 635/667 nm fluorescence (AID 1100); details: higher = more signal
[4] = splicing luciferase reporter signal modulators, primary screen, spliceosome inhibition project, cell-based, HEK293, splice +/- reporter (AID 1101); details: luminescence, 24 h, higher = more signal, called active from +8 up or from −8 down;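 further: HEK293 cells carrying a splicing-competent luciferase reporter gene; test concentration not given here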
[5] = target: Fibroblast growth factor 10 (Homo sapiens) (UniProt O15520); assay: FGF10 binders on small-molecule microarrays, primary screen, biochemical, small-molecule microarray, 635 nm fluorescence (AID 1102); details: FGF10 binding, fluorescence 635 nm, higher = more signal
[6] = tested on: glycogen synthase kinase-3 (GSK3A per assay name; protocol says GSK3B); assay: GSK3 binders on small-molecule microarrays, primary screen, biochemical, small-molecule microarray, 635 nm fluorescence, GSK3A (AID 1103); details: small-molecule microarray binding, fluorescence 635 nm; higher = more signal; further: the record names both GSK3A and GSK3B
[7] = target: Epidermal growth factor receptor (Homo sapiens) (UniProt P00533); assay: EGFR binders on small-molecule microarrays, primary screen, biochemical, small-molecule microarray, 635 nm fluorescence (AID 1104); details: EGFR binding, higher = more signal;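 further: score merges 667 nm emission intensity with spot signal to noise over triplicate slides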
[8] = target: Follistatin-related protein 3 (Homo sapiens) (UniProt O95633); assay: FSTL3 binders on small-molecule microarrays, primary screen, biochemical, small-molecule microarray, 635 nm fluorescence (AID 1105); details: FSTL3 binding, higher = more signal;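 further: score merges emission near 667 nm and signal to noise per printed spot across three slides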
[9] = target: Dickkopf-related protein 1 (Homo sapiens) (UniProt O94907); assay: DKK1 binders on small-molecule microarrays, primary screen, biochemical, small-molecule microarray, 635 nm fluorescence scan (AID 1106); details: DKK1 binding, higher = more signal;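 further: score merges emission near 667 nm with signal to noise over three replicate slides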
[10] = tested on: Inhibin beta A chain (activin A); assay: INHBA (activin A) binders on microarrays, primary screen, biochemical, small-molecule microarray, 635 nm fluorescence scan (AID 1107); details: small-molecule microarray binding, higher = more signal;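 further: mouse activin A protein probed at 4.33 µg/mL on printed slides; score merges bound-protein fluorescence near 667 nm with spot signal-to-noise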
[11] = tested on: Human papillomavirus type 1a protein E7 (residues 44-93); assay: HPV1a E7 fragment binders on microarrays, primary screen, biochemical, small-molecule microarray, residues 44-93, 635 nm fluorescence (AID 1108); details: small-molecule microarray binding, fluorescence 635 nm; higher = more signal;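 further: E7 fragment applied at 1 µg/mL in TBST for 1 h at 4 C; score combines spot fluorescence with its signal to noise ratio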
[12] = modulators of HCV replicon luciferase signal, primary screen, HCV replication inhibitor project, Huh7 cells, luciferase reporter (AID 1109); details: 48 h, higher = more signal;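 further: huh7 hepatoma cells harbouring a luciferase neomycin HCV replicon reporter; luciferase luminescence as measure of HCV replicon replication; test concentration not given here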
[13] = target: Left-right determination factor 2 (Homo sapiens) (UniProt O00292); assay: LEFTY2 binders on small-molecule microarrays, primary screen, biochemical, small-molecule microarray, 635 nm fluorescence scan (AID 1110); details: LEFTY2 binding, higher = more signal
[14] = target: Calmodulin-1 (Homo sapiens) (UniProt P0DP23); assay: CALM1 binders on microarrays, EGTA buffer, profiling panel, biochemical, small-molecule microarray, Cy5-labelled CALM1 (AID 1111); details: Cy5-CALM1 binding fluorescence, higher = more signal;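 further: labelled calmodulin applied in Tris saline Tween buffer holding calcium plus EGTA and DTT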
[15] = target: Calmodulin-1 (Homo sapiens) (UniProt P0DP23); assay: calcium-bound CALM1 binders on microarrays, profiling panel, artefact control for SMM control-protein annotation, biochemical, small-molecule microarray, Cy5-labelled CALM1, plus calcium (AID 1112); details: Cy5-CALM1 binding fluorescence, higher = more signal;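 further: score merges spot fluorescence with signal to noise from triplicate slides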
[16] = small-molecule microarray binders of probe aWnt5a, primary screen, biochemical, biotinylated probe, 635/667 nm fluorescence (AID 1113); details: higher = more signal;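 further: score merges 667 nm fluorescence intensity with signal-to-noise per printed feature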
[17] = small-molecule microarray binders of probe aShh, primary screen, biochemical, biotinylated probe, 635/667 nm fluorescence (AID 1114); details: higher = more signal;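 further: probe is biotin-labelled aShh protein from a stem cell growth factor screen; measures binding of labelled protein to compounds printed on the slide; score merges feature fluorescence at 667 nm with signal-to-noise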
[18] = small-molecule microarray binders of probe aNog, primary screen, biochemical, biotinylated probe, 635/667 nm fluorescence (AID 1115); details: higher = more signal;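 further: probe is biotinylated aNog protein used at 0.15 µg/mL for 1 h at 4 C; z-score combines 667 nm fluorescence of each spot with its signal to noise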
[19] = target: Torsin-1A-interacting protein 1 (Homo sapiens) (UniProt Q5JTV8); assay: LAP1 binders from COS7 cell lysate, primary screen, small-molecule microarray, 635/667 nm fluorescence (AID 1116); details: COS7-hLAP1 lysate binding, 635 nm fluorescence, higher = more signal
[20] = target: Alpha-bungarotoxin (Bungarus multicinctus) (UniProt P60615); assay: alpha-bungarotoxin binders on microarray, profiling panel, artefact control for SMM control protein annotation, biochemical, small-molecule microarray, Alexa647 label, 635/667 nm fluorescence (AID 1117); details: alpha-BTX-A647 binding fluorescence, higher = more signal
Sequence of Alpha-bungarotoxin (Bungarus multicinctus) (P60615 whole entry, looked up): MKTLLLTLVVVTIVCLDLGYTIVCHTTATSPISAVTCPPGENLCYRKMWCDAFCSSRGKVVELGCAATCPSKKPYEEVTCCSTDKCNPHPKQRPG

Sequence of Left-right determination factor 2 (Homo sapiens) (O00292 whole entry, looked up): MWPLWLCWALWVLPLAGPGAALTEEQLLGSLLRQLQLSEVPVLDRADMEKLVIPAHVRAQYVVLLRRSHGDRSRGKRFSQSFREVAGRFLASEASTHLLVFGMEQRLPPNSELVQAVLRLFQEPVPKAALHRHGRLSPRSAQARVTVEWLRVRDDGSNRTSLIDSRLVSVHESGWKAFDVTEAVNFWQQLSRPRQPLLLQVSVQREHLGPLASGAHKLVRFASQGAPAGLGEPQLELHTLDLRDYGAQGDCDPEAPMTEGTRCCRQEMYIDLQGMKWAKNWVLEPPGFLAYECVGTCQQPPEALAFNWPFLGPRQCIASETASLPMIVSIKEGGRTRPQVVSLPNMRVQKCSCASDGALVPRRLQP
Sequence of Fibroblast growth factor 10 (Homo sapiens) (O15520 whole entry, looked up): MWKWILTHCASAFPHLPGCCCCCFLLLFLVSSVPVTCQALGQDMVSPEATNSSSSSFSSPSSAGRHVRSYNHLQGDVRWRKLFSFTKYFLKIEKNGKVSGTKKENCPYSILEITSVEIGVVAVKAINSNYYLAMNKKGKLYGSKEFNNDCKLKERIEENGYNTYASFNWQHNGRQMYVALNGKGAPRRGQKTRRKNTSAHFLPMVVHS
Sequence of Torsin-1A-interacting protein 1 (Homo sapiens) (Q5JTV8 whole entry, looked up): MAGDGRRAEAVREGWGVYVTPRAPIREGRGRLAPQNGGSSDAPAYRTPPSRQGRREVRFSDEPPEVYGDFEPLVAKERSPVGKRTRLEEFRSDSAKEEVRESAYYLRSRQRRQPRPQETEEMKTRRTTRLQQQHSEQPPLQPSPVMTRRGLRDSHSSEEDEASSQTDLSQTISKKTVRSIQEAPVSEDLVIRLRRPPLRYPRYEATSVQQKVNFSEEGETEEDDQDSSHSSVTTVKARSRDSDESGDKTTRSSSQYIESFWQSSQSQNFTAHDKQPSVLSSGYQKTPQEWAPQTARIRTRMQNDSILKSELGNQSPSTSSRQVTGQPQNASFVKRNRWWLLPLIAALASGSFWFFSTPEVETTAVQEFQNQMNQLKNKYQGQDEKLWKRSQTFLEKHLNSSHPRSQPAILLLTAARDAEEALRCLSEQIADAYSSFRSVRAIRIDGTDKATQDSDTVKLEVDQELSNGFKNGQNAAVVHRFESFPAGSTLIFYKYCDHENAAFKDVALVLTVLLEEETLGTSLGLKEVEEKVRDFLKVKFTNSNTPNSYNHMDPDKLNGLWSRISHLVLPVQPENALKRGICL
Sequence of Dickkopf-related protein 1 (Homo sapiens) (O94907 whole entry, looked up): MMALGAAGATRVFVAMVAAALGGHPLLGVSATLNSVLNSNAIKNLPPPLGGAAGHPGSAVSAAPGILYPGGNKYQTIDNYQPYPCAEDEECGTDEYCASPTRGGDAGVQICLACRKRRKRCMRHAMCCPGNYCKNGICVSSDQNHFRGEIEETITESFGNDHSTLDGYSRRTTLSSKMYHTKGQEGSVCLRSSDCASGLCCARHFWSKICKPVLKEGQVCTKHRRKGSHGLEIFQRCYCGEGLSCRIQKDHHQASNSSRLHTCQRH
Sequence of Follistatin-related protein 3 (Homo sapiens) (O95633 whole entry, looked up): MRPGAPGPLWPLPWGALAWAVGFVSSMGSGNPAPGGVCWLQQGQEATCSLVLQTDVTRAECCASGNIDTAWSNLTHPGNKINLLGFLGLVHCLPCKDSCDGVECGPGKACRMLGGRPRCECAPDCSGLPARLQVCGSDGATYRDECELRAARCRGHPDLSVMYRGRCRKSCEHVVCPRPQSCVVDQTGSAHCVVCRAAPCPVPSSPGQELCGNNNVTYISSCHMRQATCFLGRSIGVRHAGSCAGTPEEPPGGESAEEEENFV
Sequence of Epidermal growth factor receptor (Homo sapiens) (P00533 whole entry, looked up): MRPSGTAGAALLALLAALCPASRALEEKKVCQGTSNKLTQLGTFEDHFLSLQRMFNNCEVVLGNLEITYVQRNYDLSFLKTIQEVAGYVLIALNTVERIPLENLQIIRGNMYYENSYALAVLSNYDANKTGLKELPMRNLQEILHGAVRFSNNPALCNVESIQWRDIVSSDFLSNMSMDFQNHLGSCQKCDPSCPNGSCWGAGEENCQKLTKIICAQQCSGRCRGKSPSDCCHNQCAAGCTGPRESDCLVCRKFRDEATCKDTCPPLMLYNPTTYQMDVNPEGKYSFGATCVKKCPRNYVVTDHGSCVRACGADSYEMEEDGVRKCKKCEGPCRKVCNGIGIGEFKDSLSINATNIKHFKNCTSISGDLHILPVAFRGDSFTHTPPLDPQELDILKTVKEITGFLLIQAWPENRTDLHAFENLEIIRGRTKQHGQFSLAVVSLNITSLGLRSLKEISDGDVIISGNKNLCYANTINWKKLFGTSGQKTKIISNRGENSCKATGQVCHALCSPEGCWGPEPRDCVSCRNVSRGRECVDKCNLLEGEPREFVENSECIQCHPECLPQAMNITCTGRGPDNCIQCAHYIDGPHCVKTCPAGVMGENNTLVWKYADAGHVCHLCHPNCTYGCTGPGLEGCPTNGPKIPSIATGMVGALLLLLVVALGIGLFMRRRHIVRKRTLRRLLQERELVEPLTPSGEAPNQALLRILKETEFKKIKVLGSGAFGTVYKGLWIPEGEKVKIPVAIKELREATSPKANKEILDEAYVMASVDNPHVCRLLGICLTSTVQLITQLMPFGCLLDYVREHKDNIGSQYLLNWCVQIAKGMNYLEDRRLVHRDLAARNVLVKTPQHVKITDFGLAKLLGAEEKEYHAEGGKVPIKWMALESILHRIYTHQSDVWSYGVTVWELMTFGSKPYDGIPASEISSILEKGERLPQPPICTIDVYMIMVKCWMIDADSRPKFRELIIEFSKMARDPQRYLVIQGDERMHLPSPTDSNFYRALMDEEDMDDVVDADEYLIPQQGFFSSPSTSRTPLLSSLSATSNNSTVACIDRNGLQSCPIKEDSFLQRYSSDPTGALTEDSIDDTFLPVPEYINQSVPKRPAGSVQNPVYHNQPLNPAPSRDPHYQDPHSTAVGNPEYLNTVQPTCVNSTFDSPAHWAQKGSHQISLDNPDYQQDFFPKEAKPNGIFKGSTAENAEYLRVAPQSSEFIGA

C=CCC(OC(C)=O)[C@@H]1[C@@H](N(Cc2cc3ccccc3o2)C(=O)c2ccc(C)cc2)c2cc(OCCCO)ccc2N1C(=O)c1ccc2ccccc2n1 (stereo not given in full)
composite z-score [1]: -0.222
composite z-score [2]: 0.164
composite z-score [3]: 0.504
z-score [4]: -0.178 (inactive)
composite z-score [5]: -0.146
composite z-score [6]: -0.216
composite z-score [7]: 0.311
composite z-score [8]: 0.0952
composite z-score [9]: -0.0273
composite z-score [10]: 1.51
composite z-score [11]: -0.185
z-score [12]: 0.725
composite z-score [13]: 0.21
composite z-score [14]: -0.197
composite z-score [15]: 0.574
composite z-score [16]: -0.148
composite z-score [17]: -0.043
composite z-score [18]: 0.421
composite z-score [19]: -0.0354
composite z-score [20]: 0.432

CC(C)CNC(=O)[C@@]1(C)c2ccccc2C(=O)N(Cc2ccc(OC(F)(F)F)cc2)[C@H]1c1ccc(CO)cc1
composite z-score [1]: -0.857
composite z-score [2]: 0.629
composite z-score [3]: 1.14
z-score [4]: 0.581 (inactive)
composite z-score [5]: -0.494
composite z-score [6]: -0.694
composite z-score [7]: -1.15
composite z-score [8]: -0.877
composite z-score [9]: -0.973
composite z-score [10]: 0.159
composite z-score [11]: -1.2
z-score [12]: 0.173
composite z-score [13]: -1.22
composite z-score [14]: -0.381
composite z-score [15]: 0.787
composite z-score [16]: -0.147
composite z-score [17]: -0.0769
composite z-score [18]: 0.264
composite z-score [19]: 1.5
composite z-score [20]: -0.36

COC(=O)C1=CC(c2ccc(CO)cc2)=CC(c2cccs2)N(Cc2cccc(OC(F)(F)F)c2)C=C1C(=O)OC (stereo not given)
composite z-score [1]: 1.49
composite z-score [2]: -0.0873
composite z-score [3]: 0.428
z-score [4]: 0.939 (inactive)
composite z-score [5]: 0.945
composite z-score [6]: 1.26
composite z-score [7]: -0.41
composite z-score [8]: 0.568
composite z-score [9]: -0.0789
composite z-score [10]: 1.09
composite z-score [11]: 0.532
z-score [12]: -1.84
composite z-score [13]: -0.0215
composite z-score [14]: 2.19
composite z-score [15]: 0.815
composite z-score [16]: -0.0236
composite z-score [17]: 0.685
composite z-score [18]: 1.39
composite z-score [19]: 1.81
composite z-score [20]: 3.16

CN1CCC(CCCO)=CC1C1CC1 (stereo not given)
composite z-score [1]: 0.537
composite z-score [2]: -0.499
composite z-score [3]: -0.896
z-score [4]: -1.18 (inactive)
composite z-score [5]: 0.59
composite z-score [6]: 0.348
composite z-score [7]: 0.0647
composite z-score [8]: 0.0254
composite z-score [9]: 0.293
composite z-score [10]: 0.719
composite z-score [11]: -0.416
z-score [12]: 0.306
composite z-score [13]: 0.637
composite z-score [14]: -1.21
composite z-score [15]: -1.36
composite z-score [16]: -0.172
composite z-score [17]: -0.138
composite z-score [18]: -0.473
composite z-score [19]: -0.434
composite z-score [20]: -0.234

CO[C@@H]1COC(=O)CC=C[C@@H](C)[C@H](OC)COC(=O)CC=C[C@H]1C
composite z-score [1]: 0.816
composite z-score [2]: -0.628
composite z-score [3]: -1.4
z-score [4]: 0.161 (inactive)
composite z-score [5]: 0.262
composite z-score [6]: 0.103
composite z-score [7]: 0.346
composite z-score [8]: 0.953
composite z-score [9]: 1.84
composite z-score [10]: 1.8
composite z-score [11]: -0.255
z-score [12]: 0.353
composite z-score [13]: 0.599
composite z-score [14]: -0.888
composite z-score [15]: -1.49
composite z-score [16]: -0.24
composite z-score [17]: 0.0796
composite z-score [18]: 0.563
composite z-score [19]: -0.176
composite z-score [20]: -0.587

CN(C)CCCC[C@@H]1NC(=O)[C@@H]2C[C@H](C(=O)NCCCCCNC(=O)CS)[C@H](c3ccc(O)cc3)N2C1=O
composite z-score [1]: 1.19
composite z-score [2]: 0.0418
composite z-score [3]: -0.109
z-score [4]: -0.812 (inactive)
composite z-score [5]: 1.11
composite z-score [6]: 0.667
composite z-score [7]: 0.0635
composite z-score [8]: 1.18
composite z-score [9]: 1.81
composite z-score [10]: 0.687
composite z-score [11]: 0.664
z-score [12]: 0.873
composite z-score [13]: 1.17
composite z-score [14]: 0.0884
composite z-score [15]: 1.25
composite z-score [16]: -0.124
composite z-score [17]: 0.199
composite z-score [18]: 0.498
composite z-score [19]: 0.761
composite z-score [20]: 1.65
